Results reported in PubChem BioAssay (NCI).
About 83,000 compounds went through this panel and 20% of them were active in at least one assay; those are over-represented in the sample as a whole.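 Testing used 96-well plates and a 48-hour single-concentration exposure. Example: -40 means 40% of the starting cells died.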 Unmarked numbers belong to inactive results. Activity calls are given as the source filed them. The calls were made as follows: active = growth percent below 10; inactive = the rest.

Assays:
Assay in all cases: NCI-60 one-dose screen, 48 h (100 = growth as untreated, 0 = no growth, -100 = all killed)
Settings in all cases: 10 µM unless noted
DU-145 prostate = tested on: DU-145 prostate
K-562 leukemia = tested on: K-562 leukemia
MALME-3M melanoma = tested on: MALME-3M melanoma
MDA-MB-231 breast = tested on: MDA-MB-231 breast
RXF 393 renal = tested on: RXF 393 renal
SF-268 CNS = tested on: SF-268 CNS
SF-295 CNS = tested on: SF-295 CNS
SF-539 CNS = tested on: SF-539 CNS
UACC-257 melanoma = tested on: UACC-257 melanoma
M14 melanoma = tested on: M14 melanoma
HCT-15 colon = tested on: HCT-15 colon
HT29 colon = tested on: HT29 colon
SNB-75 CNS = tested on: SNB-75 CNS
SNB-19 CNS = tested on: SNB-19 CNS
U251 CNS = tested on: U251 CNS
PC-3 prostate = tested on: PC-3 prostate
SK-MEL-5 melanoma = tested on: SK-MEL-5 melanoma
UACC-62 melanoma = tested on: UACC-62 melanoma
LOX IMVI melanoma = tested on: LOX IMVI melanoma
SK-MEL-28 melanoma = tested on: SK-MEL-28 melanoma

## CS(=O)(=O)c1ccc(-c2[nH]c3ccc(F)cc3c2/C=N/NC(N)=S)cc1
DU-145 prostate
  growth: 22.1%
K-562 leukemia
  growth: 6.76% (active)
MALME-3M melanoma
  growth: 55.9%
MDA-MB-231 breast
  growth: 13.7%
RXF 393 renal
  growth: 1.16% (active)
SF-268 CNS
  growth: 39.8%
SF-295 CNS
  growth: 13.9%
SF-539 CNS
  growth: -21.2% (active)
UACC-257 melanoma
  growth: 63.3%
M14 melanoma
  growth: 11.6%
HCT-15 colon
  growth: 20.4%
HT29 colon
  growth: 3.14% (active)
SNB-75 CNS
  growth: 22.4%
SNB-19 CNS
  growth: 15.6%
U251 CNS
  growth: 15.5%
PC-3 prostate
  growth: 19.1%
SK-MEL-5 melanoma
  growth: 17.3%
UACC-62 melanoma
  growth: 14.7%
LOX IMVI melanoma
  growth: 30.1%
SK-MEL-28 melanoma
  growth: 39.5%

## CN(C)CN1CCN(c2ccc3nc(-c4ccc5nc(-c6ccc(C(F)(F)F)cc6)[nH]c5c4)[nH]c3c2)CC1
DU-145 prostate
  growth: 45%
K-562 leukemia
  growth: 11.6%
MALME-3M melanoma
  growth: -4.2% (active)
MDA-MB-231 breast
  growth: 63.1%
RXF 393 renal
  growth: 50.3%
SF-268 CNS
  growth: 67.8%
SF-295 CNS
  growth: 60.7%
SF-539 CNS
  growth: 65.8%
UACC-257 melanoma
  growth: 40.7%
M14 melanoma
  growth: 32.2%
HCT-15 colon
  growth: 91.6%
HT29 colon
  growth: 29.3%
SNB-75 CNS
  growth: 38.8%
SNB-19 CNS
  growth: 69.6%
U251 CNS
  growth: 60%
PC-3 prostate
  growth: 68.4%
SK-MEL-5 melanoma
  growth: 23.6%
UACC-62 melanoma
  growth: 44.8%
LOX IMVI melanoma
  growth: 32.2%
SK-MEL-28 melanoma
  growth: 42.7%

## O=C1N/C(=N/O)S/C1=C/c1cn(-c2ccccc2)nc1-c1ccccc1
DU-145 prostate
  growth: 102%
K-562 leukemia
  growth: 94.2%
MALME-3M melanoma
  growth: 141%
MDA-MB-231 breast
  growth: 85.8%
RXF 393 renal
  growth: 95.6%
SF-268 CNS
  growth: 97.7%
SF-295 CNS
  growth: 107%
SF-539 CNS
  growth: 110%
UACC-257 melanoma
  growth: 113%
M14 melanoma
  growth: 105%
HCT-15 colon
  growth: 86.5%
HT29 colon
  growth: 112%
SNB-75 CNS
  growth: 70.6%
SNB-19 CNS
  growth: 107%
U251 CNS
  growth: 97%
PC-3 prostate
  growth: 89.3%
SK-MEL-5 melanoma
  growth: 102%
UACC-62 melanoma
  growth: 102%
LOX IMVI melanoma
  growth: 68.6%
SK-MEL-28 melanoma
  growth: 113%

## CCCCCCNCc1cc(C(C)(C)C)cc(CNCCCCCC)c1O
DU-145 prostate
  growth: -78.7% (active)
K-562 leukemia
  growth: -48.8% (active)
MALME-3M melanoma
  growth: -73.2% (active)
MDA-MB-231 breast
  growth: -83.6% (active)
RXF 393 renal
  growth: -93.3% (active)
SF-268 CNS
  growth: 9.67% (active)
SF-295 CNS
  growth: 29.4%
SF-539 CNS
  growth: -89.9% (active)
UACC-257 melanoma
  growth: -84.1% (active)
M14 melanoma
  growth: -88.6% (active)
HCT-15 colon
  growth: -59.6% (active)
HT29 colon
  growth: -86% (active)
SNB-75 CNS
  growth: -62.1% (active)
SNB-19 CNS
  growth: 9.11% (active)
U251 CNS
  growth: -88.4% (active)
PC-3 prostate
  growth: 6.77% (active)
SK-MEL-5 melanoma
  growth: -98.2% (active)
UACC-62 melanoma
  growth: -85.3% (active)
LOX IMVI melanoma
  growth: -88.8% (active)
SK-MEL-28 melanoma
  growth: -88.8% (active)

## COc1ccc(/C=N/NC(=O)Cn2c(-c3ccc(S(C)(=O)=O)cc3)nc3cc(Cl)ccc32)cc1
DU-145 prostate
  growth: 14.2%
K-562 leukemia
  growth: 6.93% (active)
MALME-3M melanoma
  growth: 65.8%
MDA-MB-231 breast
  growth: 12.9%
RXF 393 renal
  growth: 14.9%
SF-268 CNS
  growth: 45.2%
SF-295 CNS
  growth: 13.4%
SF-539 CNS
  growth: -14.1% (active)
UACC-257 melanoma
  growth: 64.4%
M14 melanoma
  growth: 13.5%
HCT-15 colon
  growth: 17.5%
HT29 colon
  growth: 3.57% (active)
SNB-75 CNS
  growth: 26.5%
SNB-19 CNS
  growth: 21.6%
U251 CNS
  growth: 10.4%
PC-3 prostate
  growth: 18.4%
SK-MEL-5 melanoma
  growth: 12.7%
UACC-62 melanoma
  growth: 26.1%
LOX IMVI melanoma
  growth: 30.8%
SK-MEL-28 melanoma
  growth: 52.7%

## CC[C@@H](C[C@H](CCO)c1ccccc1)c1cc2ccccc2o1
DU-145 prostate
  growth: 97.9%
K-562 leukemia
  growth: 77.7%
MALME-3M melanoma
  growth: 103%
MDA-MB-231 breast
  growth: 98%
RXF 393 renal
  growth: 96.9%
SF-268 CNS
  growth: 91.2%
SF-295 CNS
  growth: 99.5%
SF-539 CNS
  growth: 104%
UACC-257 melanoma
  growth: 96.9%
M14 melanoma
  growth: 91.9%
HCT-15 colon
  growth: 95.3%
HT29 colon
  growth: 82.7%
SNB-75 CNS
  growth: 79.9%
SNB-19 CNS
  growth: 97.4%
U251 CNS
  growth: 90.9%
PC-3 prostate
  growth: 78.8%
SK-MEL-5 melanoma
  growth: 106%
UACC-62 melanoma
  growth: 88.4%
LOX IMVI melanoma
  growth: 101%
SK-MEL-28 melanoma
  growth: 102%

## CCn1c(Sc2nnc(NC(=O)CSC(=S)N3CCCCC3)s2)nc2c1c(=O)n(C)c(=O)n2C
DU-145 prostate
  growth: 98%
K-562 leukemia
  growth: 43.6%
MALME-3M melanoma
  growth: 71.5%
MDA-MB-231 breast
  growth: 103%
RXF 393 renal
  growth: 86.2%
SF-268 CNS
  growth: 96%
SF-295 CNS
  growth: 83.9%
SF-539 CNS
  growth: 97.7%
UACC-257 melanoma
  growth: 94.4%
M14 melanoma
  growth: 67.9%
HCT-15 colon
  growth: 49%
HT29 colon
  growth: 41.3%
SNB-75 CNS
  growth: 88.7%
SNB-19 CNS
  growth: 87.5%
U251 CNS
  growth: 96.2%
PC-3 prostate
  growth: 79.2%
SK-MEL-5 melanoma
  growth: 85.4%
UACC-62 melanoma
  growth: 60.8%
LOX IMVI melanoma
  growth: 81.5%
SK-MEL-28 melanoma
  growth: 78.1%

## Cc1ccc(S(=O)(=O)Nc2sccc2-c2nc(-c3ccccc3)no2)cc1
DU-145 prostate
  growth: 105%
K-562 leukemia
  growth: 103%
MALME-3M melanoma
  growth: 94.4%
MDA-MB-231 breast
  growth: 101%
RXF 393 renal
  growth: 96.1%
SF-268 CNS
  growth: 92.4%
SF-295 CNS
  growth: 99.3%
SF-539 CNS
  growth: 95%
UACC-257 melanoma
  growth: 89.3%
M14 melanoma
  growth: 87.1%
HCT-15 colon
  growth: 97.9%
HT29 colon
  growth: 100%
SNB-75 CNS
  growth: 84.4%
SNB-19 CNS
  growth: 94.4%
U251 CNS
  growth: 93.9%
PC-3 prostate
  growth: 86.4%
SK-MEL-5 melanoma
  growth: 98.6%
UACC-62 melanoma
  growth: 79.1%
LOX IMVI melanoma
  growth: 91%
SK-MEL-28 melanoma
  growth: 92.9%
